# About 83,000 compounds went through this panel and 20% of them were active in at least one assay; those are over-represented in the sample as a whole.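 Negative percent growth values reflect cell death: -40 means 40% of the cells present at the start died, and -100 means all died.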 A number with no mark means an inactive call. The source made the active and inactive calls. Rule for the calls: active = growth percent below 10; inactive = the rest.
# What was measured:
# Assay in all cases: NCI-60 one-dose screen, 48 h (100 = growth as untreated, 0 = no growth, -100 = all killed)
# Details in all cases: 10 µM unless noted
# [1] = test system: NCI-H23 lung
# [2] = test system: NCI-H226 lung
# [3] = test system: NCI-H322M lung
# [4] = test system: HOP-62 NSCLC
# [5] = test system: NCI-H460 lung
# [6] = test system: NCI-H522 lung
# [7] = test system: A549/ATCC NSCLC
# [8] = test system: 786-0 renal
# [9] = test system: COLO 205 colon
# [10] = test system: DU-145 prostate
# [11] = test system: K-562 leukemia
# [12] = test system: MALME-3M melanoma
# [13] = test system: MDA-MB-231 breast
# [14] = test system: RXF 393 renal
# [15] = test system: SF-268 CNS
# [16] = test system: SF-295 CNS
# [17] = test system: SF-539 CNS
# [18] = test system: UACC-257 melanoma
# [19] = test system: M14 melanoma
Compound,growth [1],growth [2],growth [3],growth [4],growth [5],growth [6],growth [7],growth [8],growth [9],growth [10],growth [11],growth [12],growth [13],growth [14],growth [15],growth [16],growth [17],growth [18],growth [19]
CCNC(=O)N1CCc2cc(OC)c(OCCc3ccc(OC)c(N)c3)cc2C1c1cc(C)c(C)cc1C (centres undefined),41.8%,44.7%,53.6%,34.2%,4.34% (active),5.26% (active),19.6%,23.3%,55.9%,38.7%,20.5%,45.5%,53.1%,22.5%,40.7%,18.3%,26.4%,50%,27.9%
CCOC(=O)c1c(Nc2ccccc2)nn2c(-c3cccs3)ccnc12,92.7%,89%,94.4%,93.8%,92.3%,82.1%,95.2%,71%,92.7%,84.7%,59%,88.7%,81.3%,-6.08% (active),91.4%,84.1%,84.1%,108%,91.6%
O=C(Nc1nonc1-c1ccccc1)c1ccc(C(F)(F)F)cc1,72.6%,89.4%,86.9%,81.5%,47.6%,82.7%,87.3%,90.4%,119%,92.5%,70%,68.5%,85.1%,90.3%,81.6%,59.7%,95.9%,77.8%,71.1%
Nc1nc(-c2cccc([N+](=O)[O-])c2)c(N=Nc2ccc([N+](=O)[O-])cc2Cl)s1,0.802% (active),-2.56% (active),13.8%,21.9%,1.77% (active),-3.73% (active),15.2%,3.66% (active),-61.6% (active),19.6%,10.7%,-3.18% (active),12.2%,-31.1% (active),20.5%,-18.4% (active),16.9%,-8.89% (active),4.9% (active)
CCNC(=O)N1CCc2cc(OC)c(OCCc3ccc(OC)c(N)c3)cc2C1c1ccc(C)cc1C (centres undefined),20%,42.9%,40.7%,26.9%,2.6% (active),-30.2% (active),9.14% (active),13.3%,13.3%,16.4%,15.1%,62.6%,15%,7.54% (active),26.1%,16.1%,13.6%,49.1%,16.5%
CCNC(=O)N1CCc2cc(OC)c(OCCc3ccc(OC)nc3)cc2C1c1ccc(OC)cc1C (centres undefined),44.8%,38.5%,55.6%,31%,3.64% (active),19.4%,30.4%,22.9%,29.3%,40.6%,20%,49.5%,52.8%,24.7%,32.9%,18.2%,22.6%,47%,29.7%
N/C(=N\C(N)=N\c1nc2ccccc2s1)c1cccc(F)c1,76.5% [5 µM],90.8% [5 µM],92.6% [5 µM],81.1% [5 µM],88.7% [5 µM],94.5% [5 µM],75.9% [5 µM],107% [5 µM],106% [5 µM],104% [5 µM],89.2% [5 µM],91.5% [5 µM],78.7% [5 µM],122% [5 µM],99.1% [5 µM],87.8% [5 µM],100% [5 µM],104% [5 µM],98.4% [5 µM]
c1n[nH]cc1-c1nc2ccc3[nH]ncc3c2c2c1CCCC2,19%,29.1%,31.1%,14.7%,9.2% (active),2.99% (active),15.7%,16.9%,8.98% (active),20.4%,33.9%,11.5%,49.1%,-51.4% (active),27%,29.5%,11%,37.1%,7.13% (active)
CC(C)(C)n1cc(-c2ccnc(NCCCNS(=O)(=O)c3cccc(F)c3)n2)c(-c2ccc(Cl)c(O)c2)n1,100%,107%,90.9%,111%,93.6%,89.9%,93.6%,99.7%,114%,94.4%,59%,94%,103%,105%,95.9%,108%,104%,114%,94.9%
CCCn1cnc2c(c1=N)C(c1ccc(Cl)cc1)c1sc3c(C)cccc3c1O2 (centres undefined),20.5%,62%,43.8%,44.2%,9.41% (active),-5.59% (active),29.1%,33.8%,1.53% (active),19.7%,7.73% (active),59.5%,28.6%,-4.19% (active),41.1%,-6.66% (active),-21.1% (active),86.5%,8.06% (active)
Cc1ccc(C(=O)NN2C(=O)/C(=C/C=C/c3ccco3)SC2=S)cc1,96.7%,96.1%,85.4%,105%,88.3%,83.5%,82.4%,106%,126%,103%,49.3%,93.9%,96.7%,131%,96.9%,102%,93.4%,91%,99.8%
Cc1ccc(NC(=O)N[C@@H](Cc2cc(F)cc(F)c2)C(=O)NC2C(=O)N3C[C@H](O)C[C@H]3C(=O)N3CCCC[C@H]3C(=O)N[C@@H](CO)C(=O)N3C[C@H](C)C[C@H]3C(=O)O[C@H]2C)c(F)c1 (some centres undefined),28.2%,8.45% (active),70.7%,48.3%,37.3%,26.9%,73.4%,93.6%,-11.9% (active),37.7%,27.9%,50.7%,38.8%,100%,35.5%,78.7%,43.5%,25.4%,58.4%
Cc1ccc(C2=Nn3c(nnc3-c3ccccc3)SC2)cc1,36.6%,61.2%,60.8%,27.5%,11.1%,-2.45% (active),44.6%,46.8%,3.27% (active),22.2%,15.7%,59.5%,51.4%,-6.84% (active),49.5%,10.4%,11.2%,55.5%,12.2%
CC(C)c1ccc(NCc2cn(-c3ccc(C(=O)O)cc3)nc2-c2cc(C(F)(F)F)cc(C(F)(F)F)c2)cc1,83.2%,85.8%,85.1%,94.9%,83%,85%,79.8%,90.7%,96.5%,89.6%,79.8%,71%,91.8%,97.2%,88.1%,98.5%,83.6%,94.9%,86%
CC1(COc2ccc3ncc(C#Cc4cncc(C(=O)Nc5cccc(C(F)(F)F)c5)c4)n3n2)COC1,60.9%,25%,95.9%,63.7%,85.4%,75.5%,88.3%,97.9%,80.7%,91.1%,47.8%,71.1%,44.5%,-4.67% (active),76.1%,79.6%,60.1%,98.1%,78%
CC[C@@H](CO)Nc1ccc2ncc(C#Cc3cncc(C(=O)Nc4ccc(CN5CCN(C)CC5)c(C(F)(F)F)c4)c3)n2n1,-71.5% (active),-39.4% (active),-30.1% (active),-71.7% (active),-88.8% (active),-76.1% (active),-35.3% (active),-96.8% (active),-87.2% (active),-82.4% (active),0.898% (active),-82.2% (active),-58.3% (active),-96.2% (active),-60.4% (active),-84.7% (active),-82.1% (active),-84.8% (active),-92% (active)
